TDP1 cell CPT = growth inhibition of DT40 Tdp1-/-;hTDP1 cells with camptothecin (screen for TDP1 inhibitors); Potency, µM (series often up to 46.2 µM), inactives show top-dose activity change, negative = growth inhibition, most hits filed as inhibitors; 12% of 420,000 active; AID 686979; chicken DT40 Tdp1-/-;hTDP1 cells + 20 nM CPT, ATP luminescence, 48 h; further: potency means the concentration at half of the fitted maximal effect; on the % scale 0 is the no-effect control and ±100 the full control effect; nearly all actives have a fitted effect of over 55% in size
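Chicken DT40 Tdp1-/- cells stably complemented with human TDP1 were seeded at 400 cells/well in medium containing 20 nM camptothecin, exposed to pin-transferred compounds, and grown at 37 °C for at least 48 hr. Viability was read as ATP luminescence.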
S-ASM inh = inhibitors of human secretory acid sphingomyelinase; P17405; placental ASM, HMU-PC fluorogenic substrate, 60 min; Potency, µM (doses to about 57.5 µM), for inactives: at the top dose activity change, negative = inhibition, hits mostly inhibitors; 0.006% of 340,000 active; further: potency means the concentration at half of the fitted maximal effect
Target sequence (P17405 47-631 limits assumed): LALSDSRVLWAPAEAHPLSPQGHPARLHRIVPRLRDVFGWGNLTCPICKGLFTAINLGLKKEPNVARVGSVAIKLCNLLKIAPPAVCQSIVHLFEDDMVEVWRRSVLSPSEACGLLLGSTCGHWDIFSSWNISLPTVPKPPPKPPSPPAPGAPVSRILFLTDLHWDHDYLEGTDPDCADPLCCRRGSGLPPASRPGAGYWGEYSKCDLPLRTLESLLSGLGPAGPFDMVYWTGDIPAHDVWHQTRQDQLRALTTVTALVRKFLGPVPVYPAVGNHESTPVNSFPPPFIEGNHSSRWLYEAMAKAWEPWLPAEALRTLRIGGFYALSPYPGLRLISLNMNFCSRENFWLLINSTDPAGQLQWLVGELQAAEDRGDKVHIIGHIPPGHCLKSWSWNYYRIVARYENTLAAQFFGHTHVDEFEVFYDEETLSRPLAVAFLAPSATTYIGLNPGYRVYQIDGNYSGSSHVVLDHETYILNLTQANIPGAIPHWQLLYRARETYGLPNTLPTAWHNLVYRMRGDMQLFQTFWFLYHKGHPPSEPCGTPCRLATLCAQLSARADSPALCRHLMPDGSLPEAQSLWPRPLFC
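Human placenta-derived ASM preincubated with compound 10 min at room temperature, then reacted with 9 uM (final) fluorogenic HMU-PC substrate for 60 min at 37 C. Stop solution raises pH to 10; fluorescence read at Ex 386/Em 447 nm.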
TGFb inhibitor = blocks TGF-b signaling. 1.2% of 410,000 active. Potency, µM (doses to about 46.1 µM), without a hit: at the highest dose activity, negative = inhibition, actives largely listed as inhibitors. AID 588855. HepG2 CAGA-GFP TGF-b/SMAD3 reporter, GFP fluorescence, 18 h; TGF-beta stimulated, 500 pg/mL final; further: potency means the concentration at half of the fitted maximal effect; on the % scale 0 is the no-effect control and ±100 the full control effect; nearly all actives have a fitted effect of over 65% in size
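Using HEPG2 CAGA-GFP reporter cells at 1000 cells/well, we pinned test compounds, stimulated with recombinant TGF-beta (500 pg/mL final) and measured total well GFP after 18 h.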
DT40 TDP1 no CPT = qHTS for Inhibitors of human tyrosyl-DNA phosphodiesterase 1 (TDP1): qHTS in cells in absence of CPT. 15% of 420,000 active. AID 686978, 2013. Potency, µM (series often up to 46.2 µM), without a hit: top-dose activity change, negative = growth inhibition, actives largely listed as inhibitors. DT40 Tdp1-/- hTDP1 cells, no CPT, ATP luminescence, 48 h; further: potency means the concentration at half of the fitted maximal effect; on the % scale 0 is the no-effect control and ±100 the full control effect; nearly all actives have a fitted effect of over 55% in size
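DT40 Tdp1-/-;hTDP1 cells, no CPT (DMSO vehicle only), 400 cells/well; compounds pin-transferred; ≥48 hr, 37 °C; CellTiter-Glo 30 min RT dark, luminescence read.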
IL-1B inflam inh = inflammasome signaling inhibition, IL-1 beta readout; THP-1 LPS/ATP IL-1B secretion, AlphaLISA, 16 h; hits give low values; activity change, % at 57.5 µM; 4.7% of 360,000 active; in the data active means activity change below about -50%; inconclusive means mostly about -30% to -49%; further: on the % scale 0 is the no-effect control and ±100 the full control effect
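THP-1 cells pretreated 1 hr with compounds (up to 57.5 uM final), then stimulated with LPS (250 ng/mL final) plus ATP (1.25 mM final); secreted IL-1B measured by AlphaLISA after 16 hr, decreased signal indicating inhibition.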
HepG2 tox = counter-screen for TGF-b inhibitors: cytotoxicity in HepG2 cells; 0.76% of 410,000 active; AID 588856; Potency, µM (top dose mostly 46.1 µM), for the others: at the highest dose activity change, negative = cytotoxicity, most hits filed as cytotoxic; HepG2 CAGA-GFP viability, ATP luminescence, 18 h; further: potency means the concentration at half of the fitted maximal effect
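CellTiter-Glo luminescence gave cytotoxicity after 18 hours at 37 degrees C. The cells were HepG2 CAGA-GFP in 1% FBS DMEM, stimulated with 500 pg/mL TGF-beta after compound addition. %Activity was normalised to no-cell wells (complete cell-killing) and DMSO (no toxicity), and curves were fitted and classified.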
* marks the source's active call; other numbers are inactive results; [ ] = dose if it differs, or a comment. Compounds with a hit are over-represented: about 19% of the library has one in this group of screens. Unless noted, the call rests on the fitted dose curve; in most records, active means well fitted curve in the direction sought with a large enough effect; inconclusive means small, poorly fitted or top-dose-only effect, or another doubt; inactive means no such curve, though single readings can be large; an effect the other way counts as inactive or inconclusive.

Screening Cc1cc(C)n(-c2nnc3c4ccccc4n(C)c3n2)n1 returned TDP1 cell CPT -12%, S-ASM inh 3%, TGFb inhibitor -25%, DT40 TDP1 no CPT inconclusive, IL-1B inflam inh -5 and HepG2 tox -22%.
O=C(CN1CCCC1)Nc1ccc(Br)cc1[N+](=O)[O-] was read as TDP1 cell CPT -1%, S-ASM inh -4%, TGFb inhibitor 3%, DT40 TDP1 no CPT 11%, IL-1B inflam inh inconclusive and HepG2 tox 5%.
Screening CCc1ccc(-c2cn3c(n2)sc2cc(C(=O)NCCc4ccc(OC)cc4OC)ccc23)cc1 returned TDP1 cell CPT 23µM*, TGFb inhibitor -16%, DT40 TDP1 no CPT 16µM* and HepG2 tox -28%.
`Cc1cccc(Cn2c(SCc3ccc(C(=O)N4CCCCCC4)cc3)nc3ccncc32)c1` gave TDP1 cell CPT -122%, TGFb inhibitor 13µM*, DT40 TDP1 no CPT inconclusive and HepG2 tox -38%.
`O=C(Nc1nc2ccccc2[nH]1)c1cccc(F)c1` gave TDP1 cell CPT inconclusive, S-ASM inh -5%, TGFb inhibitor 2%, DT40 TDP1 no CPT 16µM*, IL-1B inflam inh 24 and HepG2 tox -38%.
COc1ccc(N2CCN(C(=O)C3CCN(S(=O)(=O)N4CCOCC4)CC3)CC2)cc1 was read as TDP1 cell CPT inconclusive, S-ASM inh -2%, TGFb inhibitor -27%, DT40 TDP1 no CPT 13µM*, IL-1B inflam inh 13 and HepG2 tox -8%.
`CC1=C(C(=O)OC2CCCC2)C(c2coc3ccc(C)cc3c2=O)C2=C(CCCC2=O)N1` (stereo not drawn) gave TDP1 cell CPT inconclusive, S-ASM inh 15%, TGFb inhibitor -24%, DT40 TDP1 no CPT 21µM*, IL-1B inflam inh -16 and HepG2 tox -11%.
For CCCc1cc(=O)oc2cc(C)cc(OCC(=O)NCCN3CCOCC3)c12 the results were TDP1 cell CPT -17%, S-ASM inh 1%, TGFb inhibitor 2%, DT40 TDP1 no CPT 9%, IL-1B inflam inh -19 and HepG2 tox 10%.
`CC1CCc2c(C(=O)NCc3ccco3)csc2C1` (stereo not drawn) gave TDP1 cell CPT inconclusive, S-ASM inh 4%, TGFb inhibitor inconclusive, DT40 TDP1 no CPT 15µM*, IL-1B inflam inh -79* and HepG2 tox -5%.
Screening CCn1c(CN(C)c2ccccc2)nc2ccccc21 returned TDP1 cell CPT inconclusive, S-ASM inh 0%, TGFb inhibitor -11%, DT40 TDP1 no CPT inconclusive, IL-1B inflam inh -17 and HepG2 tox -8%.
`Cc1ccc(CN2C(=O)c3ccccc3C2C(=O)NC2CCCCCC2)cc1` (stereo not drawn) gave TDP1 cell CPT -14%, TGFb inhibitor 0%, DT40 TDP1 no CPT inconclusive and HepG2 tox 4%.
O=C(Nc1ccon1)c1ccc(F)c(S(=O)(=O)N2CCCCC2)c1 was read as TDP1 cell CPT -8%, S-ASM inh 0%, TGFb inhibitor 7%, DT40 TDP1 no CPT inconclusive, IL-1B inflam inh 12 and HepG2 tox 2%.
`COc1ccc(/C=N/NC(=O)c2cccc([N+](=O)[O-])c2)cc1OC(=O)c1ccc(C)cc1` gave TDP1 cell CPT inconclusive, S-ASM inh -13%, TGFb inhibitor -15%, DT40 TDP1 no CPT inconclusive, IL-1B inflam inh 26 and HepG2 tox -16%.
`COc1ccc(-c2[nH]ncc2CNC(C)c2ccccc2Cl)cc1F` (stereo not drawn) gave TDP1 cell CPT 16µM*, S-ASM inh 6%, TGFb inhibitor inconclusive, DT40 TDP1 no CPT 23µM*, IL-1B inflam inh -26 and HepG2 tox -72%.
Screening Cc1ccc(NC(=O)CN(C)CC(=O)N(CC(C)C)c2c(N)n(CC(C)C)c(=O)[nH]c2=O)c(C)c1 returned TDP1 cell CPT 0%, S-ASM inh 5%, TGFb inhibitor 10%, DT40 TDP1 no CPT 16%, IL-1B inflam inh -8 and HepG2 tox 3%.
COc1ccc(-c2cc(NC(C)=O)c3ncc(-c4ccc(OC)c(OC)c4)n3c2)c(OC)c1 was read as TDP1 cell CPT 23µM*, TGFb inhibitor 65%, DT40 TDP1 no CPT 21µM*, IL-1B inflam inh -59* and HepG2 tox -23%.
COc1ccc(OCC(O)CN2CCCC2)cc1 (stereo not drawn) was read as TDP1 cell CPT -3%, S-ASM inh 8%, TGFb inhibitor 18%, DT40 TDP1 no CPT 1%, IL-1B inflam inh 2 and HepG2 tox 13µM*.
CCCOc1ccc(C(=O)NNC(=O)CCNC(=O)c2ccccc2Cl)cc1OC was read as TDP1 cell CPT -6%, TGFb inhibitor -2%, DT40 TDP1 no CPT 5%, IL-1B inflam inh 3 and HepG2 tox -2%.
For CCCCCCCCCCCCCCCCCCOP(=O)([O-])OC1CC[N+](C)(C)CC1 the results were TDP1 cell CPT 4%[21.1 µM] and DT40 TDP1 no CPT 6%[21.1 µM].
`O=C(O)COc1ccccc1/C=N/NC(=O)c1ccncc1` gave TDP1 cell CPT 7% and DT40 TDP1 no CPT 1%.
CSc1ncc(CN2CCc3c([nH]c4ccccc34)C2c2cccc(C)n2)cn1 (stereo not drawn) was read as TDP1 cell CPT inconclusive, S-ASM inh -6%, TGFb inhibitor 1%, DT40 TDP1 no CPT 26µM*, IL-1B inflam inh 35 and HepG2 tox -1%.
CCOC(=O)N1CCN(C(=O)CSc2nnc(-c3ccc(C)c(C)c3)o2)CC1 was read as TDP1 cell CPT inconclusive, S-ASM inh -2%, TGFb inhibitor 8%, DT40 TDP1 no CPT 15µM*, IL-1B inflam inh -11 and HepG2 tox 3%.
`CC(C(=O)Nc1ccccc1)N1CCN(C(=O)c2ccco2)CC1` (stereo not drawn) gave TDP1 cell CPT -4%, S-ASM inh 3%, TGFb inhibitor -5%, DT40 TDP1 no CPT 7%, IL-1B inflam inh 12 and HepG2 tox 1%.
O=C(Nc1cccc(Cl)c1)c1c(NC(=O)C(F)(F)F)sc2c1CCCC2 was read as TDP1 cell CPT 6.5µM*, TGFb inhibitor inconclusive, DT40 TDP1 no CPT 3.3µM* and HepG2 tox 11µM*.

Source: PubChem
